Records with an inconclusive call do not appear. Entries that show only a call come without a potency. Activity calls are given as the source filed them. Calls come from the whole dose curve; as a rule, active = well fitted inhibition curve with a large enough effect; inconclusive = small, poorly fitted or top-dose-only effect; inactive = flat fitted curve, though single readings scatter.

This experiment relates to CRL-7250. Kind of experiment: qHTS assay to identify novel small-molecules to repurpose for Merkel cell carcinoma treatment (AID 1296009). Note: nearly all actives have a fitted effect of over 60% in size. Particulars: MCC and control cell lines, CellTiter-Glo viability, 72 h; series mostly up to 92 µM. The procedure, abridged: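 Dose-response viability screen; 72 hr exposure at 37 degree celsius; CellTiter-Glo added, 10 min room temperature, luminescence read; RLUs scaled between no-cell and DMSO wells.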
(qHTS replaces the single test concentration by a dilution series.)
For `C=C[C@H]1C(O[C@@H]2O[C@H](CO)[C@@H](O)[C@H](O)[C@H]2O)OC=C2C(=O)N3CCc4c([nH]c5ccccc45)C3CC21` (stereo partly drawn), the Potency result is “inactive”.
Still for that read-out and setting: the value for H-DPPDPDRFYGMM-NH2 was “inactive”.
In the case of `COC1=Cc2c(nc3n(c2=O)C(C)C(=O)NC3(O)C(C)C)OC=C1` (stereo not drawn), the Potency result was “inactive”.
Regarding `N[C@@]1(C(=O)O)CC[C@H]2[C@H](C(=O)O)[C@H]21`, the Potency result was “inactive”.
With `O=C(Nc1ccccc1)N1CCN(Cc2ccc3ccccc3n2)CC1`, the Potency result was “inactive”.
On the same count and under the same terms, to `CC12CCC3c4ccc(OC5OC(C(=O)O)C(O)C(O)C5O)cc4CCC3C1CCC2O` (stereo not drawn) belongs “inactive”.
Still for that read-out and setting: the value for `CC1=C(CO)CC(C(C)C2CCC3C4CC=C5CC(OC6OC(COC7OC(CO)C(O)C(O)C7O)C(O)C(O)C6O)CC(O)C5(C)C4CCC23C)OC1=O` (stereo not drawn) was “inactive”.
As to `CC(=O)N[C@H]1[C@H](O[C@H]2CC[C@@]3(C)C(CC[C@]4(C)C3CC=C3C5CC(C)(C)CC[C@]5(C(=O)O)[C@H](O[C@@H]5O[C@H](CO)[C@@H](O)[C@H](O)[C@H]5O)C[C@]34C)C2(C)C)O[C@H](CO[C@@H]2OC[C@H](O)[C@H](O)[C@H]2O[C@@H]2OC[C@@H](O)[C@H](O)[C@H]2O)[C@@H](O)[C@@H]1O` (stereo partly drawn), the outcome was “inactive [at 9.27 µM]”.
As to `C[C@H]1CC[C@@H]2N(C1)C[C@@H]1[C@H]([C@@H](O)[C@H](O)[C@]3(O)[C@H]1C[C@@]14OC5(O)[C@@H](C[C@@H](O)[C@@H]31)[C@]4(C)CC[C@@H]5O)[C@]2(C)O`, the Potency entry was “inactive”.
Take `CCCCc1c(-c2ccc(OC)cc2)[nH]c2nccnc12`: the Potency result was “inactive”.
As for `C[C@@H]1O[C@@H](O[C@@H]2[C@@H](O)[C@H](O[C@H]3CC[C@@]4(C)C(CC[C@]5(C)C4CC=C4[C@@H]6CC(C)(C)CC[C@]6(C(=O)O[C@@H]6O[C@H](CO)[C@@H](O)[C@H](O)[C@H]6O)CC[C@]45C)C3(C)C)O[C@H](C(=O)O)[C@H]2O)[C@H](O)[C@H](O)[C@H]1O` (stereo partly drawn), the outcome is “inactive [at 9.27 µM]”.
Still for that read-out and setting: to `CC1(CO)CC[C@]2(C(=O)O[C@@H]3O[C@H](CO)[C@@H](O)[C@H](O)[C@H]3O)CC[C@]3(C)C(=CCC4[C@@]5(C)C[C@H](O)[C@H](O[C@@H]6OC[C@@H](O)[C@H](O)[C@H]6O)[C@@](C)(CO)C5CC[C@]43C)C2C1` (stereo partly drawn) belongs “inactive [at 9.27 µM]”.
For the molecule `O=C1NC(Cc2ccccc2)C(=O)N2CCCC12` (stereo not drawn), the Potency entry was “inactive”.
Still for that read-out and setting: the value for `CC1=C2C[C@H]3O[C@@]3(C)CCC3O[C@@]3(C)C[C@@]2(O)OC1=O` (stereo partly drawn) was “inactive”; that for `COC(=O)C(CC1CCCC1)c1ccc(S(C)(=O)=O)cc1` (stereo not drawn) was “inactive”; that for `C[C@H](NC(c1cccc(C[P+](=O)O)c1)[C@H](C)O)c1ccc(Cl)c(Cl)c1` (stereo partly drawn) was “inactive”.
On the same count and under the same terms, to `Cc1onc(-c2ccccc2Cl)c1C(=O)N(C)c1ccc(Cl)cc1` belongs “inactive”.
Still for that read-out and setting: the value for `COC(=O)C1=CO[C@@H](O[C@@H]2O[C@H](CO)[C@@H](O)[C@H](O)[C@H]2O)[C@H]2[C@@H]1CC(OC)O[C@@H]2C` (stereo partly drawn) was “inactive”; that for `CCC(COC)n1nnc2c(Nc3ccc(OC)cc3C)nc(C)cc21` (stereo not drawn) was “inactive”.
Regarding `C[C@@H]1O[C@@H](O[C@H]2[C@H](OC(=O)[C@]34CCC(C)(C)C[C@H]3C3=CCC5[C@@]6(C)C[C@H](O)[C@H](O[C@@H]7O[C@H](C(=O)O)[C@@H](O)[C@H](O)[C@H]7O)[C@@](C)(CO)C6[C@H](O)C[C@@]5(C)[C@]3(C)C[C@H]4O)O[C@@H](CO)[C@@H]2O)[C@H](O)[C@H](O)[C@H]1O[C@@H]1OC[C@@H](O)[C@H](O[C@H]2OC[C@](O)(CO)[C@H]2O)[C@H]1O` (stereo partly drawn), the outcome was “inactive [at 9.27 µM]”.
For `CC1(C(=O)O)CCCC2(C)C3CCC4CC3(CCC12)CC4C(=O)O` (stereo not drawn), the Potency result is “inactive”.
On to `COC1C2=C(COC2=O)C2(C)CCCC(C)(CO)C2C1OC(=O)c1ccccc1` (stereo not drawn), for which the Potency entry was “inactive”.
Take `O=C(Nc1c(-c2cccs2)nc2ccccn12)c1ccc(Cl)cc1`: the Potency entry was “inactive”.
The same measure, in the same setting: the value for `CN(C)C(=O)C(O)C(Cc1ccccc1)NC(=O)c1cc2cc(Cl)ccc2[nH]1` (stereo not drawn) was “inactive”; that for `CC1=C(CC(=O)O)c2cc(F)ccc2C1=Cc1ccc(S(C)(=O)=O)cc1` was “inactive”; that for `COc1ccc(CN2C(=O)C(=O)c3cc(S(=O)(=O)N4CCC[C@H]4COc4cccnc4)ccc32)cc1` was “inactive”.
On the same count and under the same terms, the value for `CC(C)(O)C1CCC(C)(C2CCC3(C)C4CCC5C(C)(C(=O)OC6OC(CO)C(O)C(O)C6O)C(O)CC(O)C56CC46CCC23C)O1` (stereo not drawn) was “inactive”; that for `COc1cc(O)cc(C)c1C(=O)O[C@H]1[C@@H](OC(C)=O)[C@H](n2ccc(=O)[nH]c2=O)O[C@@H]1CO` was “inactive”.
